Drawing on PubChem BioAssay (Tox21), this text covers Potency, outcome and max activation for eight compounds.

Several values for one entry are separate records, joined by “and”; a condition that tells them apart may be missing. Equal entries are not always repeated. Inconclusive results are not listed. Where a structure was tested more than once in an assay, its records may differ in their call. Activity calls are given as the source filed them. The call rests on the fitted dose curve; in most records, active means well fitted curve in the direction sought with a large enough effect in the repeat runs; inconclusive means weak or mixed curves; inactive means no such curve, though single readings can be large; an effect the other way counts as inactive or inconclusive.

A short description of experiment [1]: Human pregnane X receptor (PXR) small molecule agonists, qHTS cell viability counter screen (AID 1346977). Further: nearly all actives have a fitted effect of over 50% in size. Further: potency means the concentration at half of the fitted maximal effect. The procedure, abridged:
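PXR-Luc HepG2 cells (2,000/well, 5% charcoal-stripped FBS) preincubated 5 hr, then exposed to compounds 24 hr at 37 C. Viability read in the same wells by CellTiter-Fluor fluorescence, reagent added at 23 hr, 1 hr incubation.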
(qHTS replaces the single test concentration by a dilution series.)

The nature of experiment [2]: Caspase-3/7 induction in HepG2 cells by small molecules, qHTS assay (AID 1346978). Further: nearly all actives have a fitted effect of over 15% in size. The procedure, abridged:
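Wild-type HepG2 cells, 2,000/well, settled 5 hr at 37 C and 5% CO2, then compound-treated for 17 hr; caspase-3/7 activity read by luminescent Caspase-Glo 3/7 after 30 min at room temperature.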

Experiment [3] in a line: Caspase-3/7 induction in CHO-K1 cells by small molecules, qHTS cell viability counter screen (AID 1346979). Further: nearly all actives have a fitted effect of over 35% in size. Further: potency means the concentration at half of the fitted maximal effect. The procedure, abridged: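 Wild-type CHO-K1 cells (1,500/well) treated with compound after 5 h plating; after 16 h at 37C, viability read as CellTiter-Fluor fluorescence following 1 h reagent incubation, in the same wells as the caspase read.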
Experiment [4] is described as follows: Caspase-3/7 induction in CHO-K1 cells by small molecules, qHTS assay (AID 1346980). Further: nearly all actives have a fitted effect of over 15% in size. In short, it runs like this: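 Wild-type CHO-K1 cells exposed to compounds for 17hr at 37 C, 5% CO2. Caspase-3/7 activity then measured by Caspase-Glo 3/7 luminescence after 30min at room temperature.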
The nature of experiment [5]: Caspase-3/7 induction in HepG2 cells by small molecules, qHTS cell viability counter screen (AID 1346981). Further: nearly all actives have a fitted effect of over 30% in size. Further: potency means the concentration at half of the fitted maximal effect. In short, it runs like this:
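Treatment of HepG2 cells with DMSO-delivered compounds ran 16 hr at 37 C following a 5-hr pre-incubation of 2,000 cells/well. CellTiter-Fluor fluorescence, read after 1 hr, served as the viability measure in a qHTS format.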

Experiment [6] addresses Nuclear receptor subfamily 1 group I member 2 (Homo sapiens) (UniProt O75469). Put plainly: Human pregnane X receptor (PXR) small molecule agonists, qHTS assay (AID 1346982). Further: nearly all actives have a fitted effect of over 35% in size. Further: potency means the concentration at half of the fitted maximal effect. The procedure, abridged: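 Stable HepG2 line reporting PXR-mediated CYP3A4 expression via luciferase. Treatment: 24 hr with compounds in DMSO at 37 C. Detection: ONE-Glo luminescence.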
Experiment [7] concerns the target Nuclear receptor subfamily 1 group I member 2 (Rattus norvegicus) (UniProt Q9R1A7). Kind of experiment: Rat pregnane X receptor (rPXR) activation by small molecules, qHTS assay (AID 1346983). Further: nearly all actives have a fitted effect of over 20% in size. The following applies: rPXR luciferase reporter cells, One-Glo luminescence, 24 h; max activation: stronger effect = higher value. The procedure, abridged:
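Cell-based rPXR activation assay: rPXR cells, 2,000 per well, rested 5hr at 37 C, then exposed to compounds in DMSO for 24 hr at 37 C. Luciferase activity read by One-Glo luminescence after 30 min at room temperature.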

Experiment [8] concerns the target Nuclear receptor subfamily 1 group I member 2 (Homo sapiens) (UniProt O75469). Kind of experiment: CYP3A4 induction through human pregnane X receptor (PXR) by small molecules, qHTS assay (AID 1346984). Further: nearly all actives have a fitted effect of over 40% in size. Further: potency means the concentration at half of the fitted maximal effect. In short, it runs like this: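 After 24 h at 37C with compound, DPX-2 cells (HepG2, co-transfected PXR response element and CYP3A4 promoter-luciferase) got 3uM final P450-Glo Luciferin-IPA for 3 h; One-Glo luminescence followed.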

For experiment [9] the target is unchanged. Put plainly: Human pregnane X receptor (PXR) activation by small molecules, qHTS assay (AID 1346985). Further: nearly all actives have a fitted effect of over 40% in size. Further: potency means the concentration at half of the fitted maximal effect. The procedure, abridged:
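DPX-2 cells (HepG2 co-transfected with a PXR response element and a CYP3A4-promoter luciferase construct) were seeded at 2,000 per well, rested 5 hr at 37C, then exposed to DMSO-dissolved compounds for 24 hr. Activation was read as luciferase luminescence.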

Experiment [10] deals with Cytochrome P450 2C19 (Homo sapiens) (UniProt P33261). Kind of experiment: Cytochrome P450 Family 2 Subfamily C Member 19 (CYP2C19) small molecule antagonists: luciferase reporter qHTS assay (AID 1671197). Further: nearly all actives have a fitted effect of over 65% in size. Further: potency means the concentration at half of the fitted maximal effect. The procedure, abridged: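 Inhibition of CYP2C19 was scored from loss of luminescence in a P450-Glo proluciferin substrate assay, NADPH-started and run 1 h at 37C, with ketoconazole as positive control.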

In experiment [11] the target is Cytochrome P450 2C9 (Homo sapiens) (UniProt P11712). Put plainly: Cytochrome P450 Family 2 Subfamily C Member 9 (CYP2C9) small molecule antagonists: luciferase reporter qHTS assay (AID 1671198). Further: nearly all actives have a fitted effect of over 50% in size. Further: potency means the concentration at half of the fitted maximal effect. The procedure, abridged:
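P450-Glo proluciferin substrate with CYP2C9 enzyme; 10 min RT preincubation, then NADPH regeneration 1 h at 37C; luciferin detection reagent 20 min RT, luminescence in relative luminescence units.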
On the technique in general: Reporter assays use an easily measured gene product as a stand-in for the process of interest.

In experiment [12] the target is Cytochrome P450 1A2 (Homo sapiens) (UniProt P05177). Put plainly: Cytochrome P450 Family 1 Subfamily A Member 2 (CYP1A2) small molecule antagonists: luciferase reporter qHTS assay (AID 1671199). Further: nearly all actives have a fitted effect of over 50% in size. Further: potency means the concentration at half of the fitted maximal effect. In short, it runs like this:
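Read-out is luminescence from luciferin detection reagent (20 min) proportional to CYP1A2 activity; compounds in DMSO preincubated 10 min with enzyme and proluciferin substrate, then NADPH regeneration solution, 1 h, room temperature.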

In experiment [13] the target is Voltage-gated inwardly rectifying potassium channel KCNH2 (Homo sapiens) (UniProt Q12809). Kind of experiment: Human Ether-a-go-go-Related Gene (hERG) channel small molecule antagonists: fluorescence cell-based qHTS assay (AID 1671200).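 Further: hERG-expressing U2OS cells given a thallium stimulus after FluxOR II dye loading; series mostly up to about 77 µM; nearly all actives have a fitted effect of over 50% in size.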 The procedure, abridged:
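hERG-U2OS cells plated overnight at 37 C, loaded with FluxOR II dye 1 h at RT in dark; after 10 min, thallium stimulus added. Fluorescence (480/540 nm) read kinetically for 2 min at 1 s intervals.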
(The hERG channel carries a current that helps repolarise heart muscle cells.)

In experiment [14] the target is Cytochrome P450 3A4 (Homo sapiens) (UniProt P08684). Put plainly: Cytochrome P450 Family 3 Subfamily A Member 4 (CYP3A4) small molecule antagonists: luciferase reporter qHTS assay (AID 1671201). Further: nearly all actives have a fitted effect of over 50% in size. Further: potency means the concentration at half of the fitted maximal effect. In short, it runs like this: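 P450-Glo CYP3A4 luminescent assay: compounds preincubated 10 min at room temperature with enzyme and proluciferin substrate, NADPH regeneration added, 1 h room-temperature reaction, stopped with luciferin detection reagent; luminescence read after 20 min. Ketoconazole positive control.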

Experiment [15] addresses Cytochrome P450 2D6 (Homo sapiens) (UniProt P10635). Put plainly: Cytochrome P450 Family 2 Subfamily D Member 6 (CYP2D6) small molecule antagonists: luciferase reporter qHTS assay (AID 1671196). Further: nearly all actives have a fitted effect of over 50% in size. Further: potency means the concentration at half of the fitted maximal effect. In short, it runs like this:
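Chemicals tested for interference with CYP2D6 activity; proluciferin substrate, NADPH regeneration, 1 h at room temperature, luminescent detection.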
On the % scale 0 is the no-effect control and ±100 the full control effect.

Voltage-gated inwardly rectifying potassium channel KCNH2 (Homo sapiens), sequence (Q12809 whole entry, looked up): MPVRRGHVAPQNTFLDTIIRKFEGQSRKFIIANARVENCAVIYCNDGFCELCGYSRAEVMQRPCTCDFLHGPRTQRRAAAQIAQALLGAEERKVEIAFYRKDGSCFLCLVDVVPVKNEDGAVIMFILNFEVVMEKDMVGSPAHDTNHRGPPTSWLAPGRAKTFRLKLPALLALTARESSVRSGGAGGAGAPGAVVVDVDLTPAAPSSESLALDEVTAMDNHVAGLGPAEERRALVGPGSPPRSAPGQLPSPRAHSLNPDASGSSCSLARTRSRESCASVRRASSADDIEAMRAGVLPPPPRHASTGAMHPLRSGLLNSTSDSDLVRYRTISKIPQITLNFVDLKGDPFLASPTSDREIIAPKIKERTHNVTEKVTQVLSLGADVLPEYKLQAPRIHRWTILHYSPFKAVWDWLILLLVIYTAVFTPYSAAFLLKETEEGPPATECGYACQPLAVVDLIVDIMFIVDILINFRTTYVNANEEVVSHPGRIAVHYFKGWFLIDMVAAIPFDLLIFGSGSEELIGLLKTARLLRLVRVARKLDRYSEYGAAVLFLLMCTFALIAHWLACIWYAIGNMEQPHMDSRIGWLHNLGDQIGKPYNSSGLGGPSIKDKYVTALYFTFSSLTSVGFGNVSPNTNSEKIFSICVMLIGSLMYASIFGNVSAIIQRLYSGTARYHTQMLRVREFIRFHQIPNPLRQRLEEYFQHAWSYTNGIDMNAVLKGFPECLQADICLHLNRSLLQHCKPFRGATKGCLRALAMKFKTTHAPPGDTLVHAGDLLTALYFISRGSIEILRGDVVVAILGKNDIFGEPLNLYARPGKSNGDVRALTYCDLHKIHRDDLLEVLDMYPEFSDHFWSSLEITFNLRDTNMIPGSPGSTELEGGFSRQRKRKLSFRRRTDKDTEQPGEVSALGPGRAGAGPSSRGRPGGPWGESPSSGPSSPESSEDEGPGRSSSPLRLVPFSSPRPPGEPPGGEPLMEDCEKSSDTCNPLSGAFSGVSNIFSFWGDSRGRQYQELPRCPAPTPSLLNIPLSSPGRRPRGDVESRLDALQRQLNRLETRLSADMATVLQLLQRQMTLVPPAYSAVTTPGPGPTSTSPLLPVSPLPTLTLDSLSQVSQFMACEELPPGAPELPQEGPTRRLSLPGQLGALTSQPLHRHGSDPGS
Cytochrome P450 1A2 (Homo sapiens), sequence (P05177 whole entry, looked up): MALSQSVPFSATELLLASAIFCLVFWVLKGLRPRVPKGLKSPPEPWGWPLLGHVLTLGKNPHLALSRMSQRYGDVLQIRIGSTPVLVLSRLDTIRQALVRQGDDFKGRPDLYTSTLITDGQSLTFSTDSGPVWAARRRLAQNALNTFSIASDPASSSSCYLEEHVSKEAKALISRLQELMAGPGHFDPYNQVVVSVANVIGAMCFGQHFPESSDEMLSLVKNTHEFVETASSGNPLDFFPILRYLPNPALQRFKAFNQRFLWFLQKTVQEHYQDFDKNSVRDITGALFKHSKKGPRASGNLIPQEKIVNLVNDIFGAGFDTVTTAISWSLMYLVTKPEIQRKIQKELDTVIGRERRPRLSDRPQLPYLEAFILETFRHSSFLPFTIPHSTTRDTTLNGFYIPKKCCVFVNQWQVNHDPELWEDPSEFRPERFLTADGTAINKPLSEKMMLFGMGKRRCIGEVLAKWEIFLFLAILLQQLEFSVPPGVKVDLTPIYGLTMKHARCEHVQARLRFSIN
Cytochrome P450 2C19 (Homo sapiens), sequence (P33261 whole entry, looked up): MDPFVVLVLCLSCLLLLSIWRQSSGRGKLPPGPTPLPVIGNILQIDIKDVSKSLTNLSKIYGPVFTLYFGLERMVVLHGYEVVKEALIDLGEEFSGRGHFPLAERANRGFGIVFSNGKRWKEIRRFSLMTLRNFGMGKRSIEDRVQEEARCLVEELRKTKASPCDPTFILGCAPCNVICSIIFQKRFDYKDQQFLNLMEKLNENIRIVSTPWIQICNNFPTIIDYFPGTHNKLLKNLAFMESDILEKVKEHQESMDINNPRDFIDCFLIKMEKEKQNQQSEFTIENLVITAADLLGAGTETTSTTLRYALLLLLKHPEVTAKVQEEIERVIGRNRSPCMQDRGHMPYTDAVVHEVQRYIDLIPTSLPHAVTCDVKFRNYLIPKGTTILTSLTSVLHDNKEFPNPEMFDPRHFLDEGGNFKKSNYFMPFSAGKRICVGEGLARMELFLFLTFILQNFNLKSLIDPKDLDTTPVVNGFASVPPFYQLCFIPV
Cytochrome P450 3A4 (Homo sapiens), sequence (P08684 whole entry, looked up): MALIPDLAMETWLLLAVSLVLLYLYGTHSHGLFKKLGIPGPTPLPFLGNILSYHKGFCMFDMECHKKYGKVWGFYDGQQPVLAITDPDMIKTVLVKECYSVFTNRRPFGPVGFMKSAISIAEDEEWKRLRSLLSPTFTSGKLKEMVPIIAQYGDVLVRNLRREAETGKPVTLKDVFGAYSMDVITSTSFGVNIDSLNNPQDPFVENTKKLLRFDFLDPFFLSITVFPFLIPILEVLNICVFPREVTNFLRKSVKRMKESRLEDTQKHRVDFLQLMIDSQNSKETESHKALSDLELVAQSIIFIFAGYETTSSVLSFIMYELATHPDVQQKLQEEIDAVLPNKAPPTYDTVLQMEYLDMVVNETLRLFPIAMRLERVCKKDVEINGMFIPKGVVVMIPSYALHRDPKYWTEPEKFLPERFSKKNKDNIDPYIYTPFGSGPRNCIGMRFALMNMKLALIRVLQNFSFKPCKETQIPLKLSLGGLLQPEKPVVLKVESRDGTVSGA
Nuclear receptor subfamily 1 group I member 2 (Homo sapiens), sequence (O75469 whole entry, looked up): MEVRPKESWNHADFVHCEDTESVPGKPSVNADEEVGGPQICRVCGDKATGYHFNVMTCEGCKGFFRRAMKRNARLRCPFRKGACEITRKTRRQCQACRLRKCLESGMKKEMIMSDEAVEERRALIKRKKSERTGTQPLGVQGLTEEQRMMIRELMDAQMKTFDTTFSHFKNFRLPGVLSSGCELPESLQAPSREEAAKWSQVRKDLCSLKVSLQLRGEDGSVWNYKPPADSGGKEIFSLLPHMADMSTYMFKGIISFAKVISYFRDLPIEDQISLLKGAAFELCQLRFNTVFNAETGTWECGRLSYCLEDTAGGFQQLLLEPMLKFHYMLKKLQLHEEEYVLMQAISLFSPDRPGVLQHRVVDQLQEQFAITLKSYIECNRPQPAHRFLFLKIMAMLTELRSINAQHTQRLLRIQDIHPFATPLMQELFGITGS
Nuclear receptor subfamily 1 group I member 2 (Rattus norvegicus), sequence (Q9R1A7 whole entry, looked up): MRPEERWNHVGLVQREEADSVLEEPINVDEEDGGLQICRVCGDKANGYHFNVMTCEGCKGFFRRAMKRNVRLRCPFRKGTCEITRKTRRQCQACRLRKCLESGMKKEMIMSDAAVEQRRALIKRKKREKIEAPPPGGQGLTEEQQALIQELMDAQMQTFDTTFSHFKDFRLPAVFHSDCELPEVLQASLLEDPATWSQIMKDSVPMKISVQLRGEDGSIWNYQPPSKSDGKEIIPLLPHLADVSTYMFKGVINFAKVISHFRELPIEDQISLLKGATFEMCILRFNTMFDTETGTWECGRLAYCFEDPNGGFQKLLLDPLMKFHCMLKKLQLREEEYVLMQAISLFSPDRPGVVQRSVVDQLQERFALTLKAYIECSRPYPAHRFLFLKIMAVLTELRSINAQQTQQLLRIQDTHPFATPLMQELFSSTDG
Cytochrome P450 2D6 (Homo sapiens), sequence (P10635 whole entry, looked up): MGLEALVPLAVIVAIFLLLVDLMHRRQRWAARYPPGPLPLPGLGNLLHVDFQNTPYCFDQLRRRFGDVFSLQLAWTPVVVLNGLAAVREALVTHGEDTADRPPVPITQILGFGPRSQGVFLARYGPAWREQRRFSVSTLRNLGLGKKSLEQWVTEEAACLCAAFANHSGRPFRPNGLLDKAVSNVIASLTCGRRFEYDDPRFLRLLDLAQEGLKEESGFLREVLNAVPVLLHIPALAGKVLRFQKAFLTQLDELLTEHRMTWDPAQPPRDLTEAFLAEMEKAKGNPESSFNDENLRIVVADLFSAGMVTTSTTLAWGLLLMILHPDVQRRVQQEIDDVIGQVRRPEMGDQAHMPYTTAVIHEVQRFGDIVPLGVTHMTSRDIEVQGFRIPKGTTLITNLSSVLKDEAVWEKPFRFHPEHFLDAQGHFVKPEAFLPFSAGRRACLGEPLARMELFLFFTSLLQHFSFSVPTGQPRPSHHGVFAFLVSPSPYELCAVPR
Cytochrome P450 2C9 (Homo sapiens), sequence (P11712 whole entry, looked up): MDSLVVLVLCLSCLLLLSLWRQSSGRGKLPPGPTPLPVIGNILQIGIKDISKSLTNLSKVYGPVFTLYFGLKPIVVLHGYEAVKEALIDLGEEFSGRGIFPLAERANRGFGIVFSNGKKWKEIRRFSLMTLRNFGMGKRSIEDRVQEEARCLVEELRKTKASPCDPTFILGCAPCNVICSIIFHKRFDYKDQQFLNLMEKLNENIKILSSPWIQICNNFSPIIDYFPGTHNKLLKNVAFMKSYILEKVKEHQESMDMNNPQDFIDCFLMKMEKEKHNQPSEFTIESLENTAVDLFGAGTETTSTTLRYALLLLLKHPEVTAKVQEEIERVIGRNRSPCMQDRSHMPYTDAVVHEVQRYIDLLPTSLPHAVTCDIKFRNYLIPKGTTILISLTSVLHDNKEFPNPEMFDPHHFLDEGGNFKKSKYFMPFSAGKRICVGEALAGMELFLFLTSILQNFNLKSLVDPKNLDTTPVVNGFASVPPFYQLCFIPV

With `O=C(O)C(Cc1cc(I)c(O)c(I)c1)c1ccccc1` (stereo not given), the Potency result in [1], in experiment [2], in experiment [3], in experiment [5], in experiment [6] and in experiment [8] was “inactive” each time. The Potency entry in [9], in [10], in experiment [13] and in [14] was “inactive” each time. The compound was called inactive in experiment [4]. Besides, the max activation in [7] was -2.03% (inactive). In addition, the Potency was 9.77 µM (active) in experiment [11] and 24.5 µM (active) in experiment [12].
In the case of `CC(=O)N(c1onc(C)c1C)S(=O)(=O)c1ccc(N)cc1`, the Potency entry in [1], in experiment [2], in experiment [3], in [5], in [6] and in experiment [15] was “inactive” in each case. Also, the Potency result in experiment [10], in [11] and in experiment [12] was “inactive” in each case. For the same compound, the call in experiment [4] was inactive.
As to `Cc1cc(O)c(C(C)C)cc1Cl`, the Potency result in experiment [1], in experiment [2], in experiment [3], in [5], in [6] and in experiment [8] was “inactive” throughout. For the same compound, the Potency entry in [9], in experiment [13] and in experiment [14] was “inactive” throughout. In addition, the compound was classed as inactive in [4]. For the same compound, the max activation in experiment [7] is -0.692% (inactive). The Potency was 63.3 µM (active) and inactive in experiment [15]; 35.6 µM (active) and 24.5 µM (active) in [10]; 14.2 µM (active) and 15.5 µM (active) in [11]; 20 µM (active) and 15.5 µM (active) in experiment [12].
As for `CC1CC(O)CC(C)(C)C1` (stereo not given), the Potency result in [1], in experiment [2], in experiment [3], in [5], in experiment [6] and in [8] was “inactive” in each case. The Potency entry in [9], in [15], in [10], in experiment [11], in [13] and in [14] was “inactive” in each case. The outcome in experiment [4] was inactive. Also, the max activation in experiment [7] was -0.957% (inactive).
With `O=[N+]([O-])c1cccc(S(=O)(=O)NCCNS(=O)(=O)c2cccc([N+](=O)[O-])c2)c1`, the Potency result in experiment [1], in [2], in experiment [3], in experiment [5] and in experiment [12] was “inactive” in each case. Besides, the outcome in [4] was inactive. Besides, the Potency is 13.3 µM (active) in experiment [6]; 7.94 µM (active) in experiment [8]; 14.1 µM (active) in experiment [9]; 3.09 µM (active) in experiment [10]; 8.71 µM (active) in experiment [11].
In the case of `Cc1cc(S(=O)(=O)O)ccc1N=Nc1c(O)ccc2ccccc12`, the Potency in experiment [1] is 24.3 µM (active); in experiment [3], 27.3 µM (active); in experiment [5], 30.6 µM (active); in experiment [15], 39.9 µM (active); in experiment [10] it was 20 µM (active); in experiment [11] it was 31.7 µM (active). Besides, the figures for the Potency in experiment [12] and in [14] were 25.2 µM (active) and 39.9 µM (active), respectively. Moreover, the Potency entry in [2], in [6] and in experiment [13] was “inactive” each time. Also, in experiment [4], the compound was classed as inactive.
For the compound `COc1cc2[nH]c(=O)[nH]c(=O)c2cc1OC`, the Potency entry in experiment [1], in experiment [2], in [3], in experiment [5], in [6] and in [8] was “inactive” throughout. Also, the Potency result in experiment [9], in experiment [15], in experiment [10], in experiment [11], in [13] and in experiment [14] was “inactive” throughout. For the same compound, the call in [4] was inactive. The max activation in [7] was -3.43% (inactive).
`CCn1cc(C(=O)O)c(=O)c2cc(F)c(N3CCNCC3)nc21`: the Potency entry in experiment [1], in [2], in [3], in experiment [5], in [6] and in [8] was “inactive” in each case. For the same compound, the Potency entry in experiment [9], in [15], in experiment [10], in experiment [11], in experiment [12] and in experiment [13] was “inactive” each time. In addition, in experiment [14], the Potency entry was “inactive”. Moreover, the compound was classed as inactive in [4]. In [7], the max activation is -1.42% (inactive).
